PubChem BioAssay (NCATS)
Results filed as inconclusive are left out. The source made the active and inactive calls. The call rests on the fitted dose curve; in most records, active means well fitted curve in the direction sought with a large enough effect; inconclusive means small, poorly fitted or top-dose-only effect, or another doubt; inactive means no such curve, though single readings can be large; an effect the other way counts as inactive or inconclusive.

Tests used:
[1] = qHTS to identify inhibitors of the type 1 interferon - major histocompatibility complex class I in skeletal muscle: primary screen against the NCATS LOPAC collection (AID 1347405);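 further: lytic HiBiT luminescence reporting HLA-B protein level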
Method in brief: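 Immortalized human C25cl48 myoblasts with HiBiT knocked into endogenous HLA-B*08:01 were stimulated with 4.0 ng/ml IFN-beta and given compounds in a 7-point, 1:4.3 titration from 46 uM final; after 24 hrs, lytic HiBiT luminescence was read.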

[2] = qHTS to identify inhibitors of the type 1 interferon - major histocompatibility complex class I in skeletal muscle: primary screen against the NCATS Pharmaceutical Collection (AID 1347407);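 further: luminescence of HiBiT knocked into endogenous HLA-B as interferon-induced MHC class I level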
Method in brief: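 A qHTS format is used: 8-point, 1:5 compound series with 46 uM top final concentration, applied alongside 4 ng/ml IFN-beta to HLA-B*08:01-HiBiT knock-in myoblasts. Luminescence is measured after 24 h treatment.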

[3] = qHTS for inhibitors of adenylyl cyclases using a fission yeast platform: a pilot screen against the NCATS LOPAC library (AID 1347410)
Method in brief: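 Inhibition of GNAS-stimulated AC9 activity in S. pombe was inferred from derepression of a PKA-repressed fbp1-GFP reporter, measured as cytometric fluorescence after 18 h at 30C with compounds at up to 57 µM.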

[4] = molecular target: Protein phosphatase 1D (Homo sapiens) (UniProt O15297); test: RapidFire Mass Spectrometry qHTS Assay for Modulators of WT P53-Induced Phosphatase 1 (WIP1) (AID 1347424);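 further: amount of dephosphorylated VEPPL-S-QETFS peptide product formed by WIP1; series mostly up to about 63 µM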
Chain of Protein phosphatase 1D (Homo sapiens) (O15297 whole entry, looked up): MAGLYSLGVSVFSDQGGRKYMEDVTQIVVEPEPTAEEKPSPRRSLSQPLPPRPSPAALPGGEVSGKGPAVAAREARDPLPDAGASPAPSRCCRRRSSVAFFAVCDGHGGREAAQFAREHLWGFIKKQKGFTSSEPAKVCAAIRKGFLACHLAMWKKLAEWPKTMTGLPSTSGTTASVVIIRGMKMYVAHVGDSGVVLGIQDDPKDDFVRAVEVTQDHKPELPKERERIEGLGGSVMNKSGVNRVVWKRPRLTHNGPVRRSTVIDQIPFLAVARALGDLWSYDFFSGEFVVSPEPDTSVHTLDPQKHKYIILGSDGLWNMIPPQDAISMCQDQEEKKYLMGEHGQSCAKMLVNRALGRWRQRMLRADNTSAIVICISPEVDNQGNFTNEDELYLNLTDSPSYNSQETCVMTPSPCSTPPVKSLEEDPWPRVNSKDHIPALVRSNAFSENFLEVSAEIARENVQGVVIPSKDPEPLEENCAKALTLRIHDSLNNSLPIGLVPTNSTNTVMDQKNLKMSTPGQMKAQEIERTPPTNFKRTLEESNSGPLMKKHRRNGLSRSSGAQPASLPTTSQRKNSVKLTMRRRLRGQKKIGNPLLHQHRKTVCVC
Method in brief: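 WIP1 (10 nM final) was preincubated 1 h at room temperature with compounds in Tris-HCl pH 7.5, 30 mM MgCl2, TCEP, EGTA, BSA; 2 uM VEPPL-pS-QETFS phosphopeptide was added for 5 min, quenched with formic acid, and dephosphorylated product quantified by RapidFire MS.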

[5] = molecular target: Protein phosphatase 1D (Homo sapiens) (UniProt O15297); test: Rhodamine-PBP qHTS Assay for Modulators of WT P53-Induced Phosphatase 1 (WIP1) (AID 1347425)
Method in brief: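 WIP1 (5 nM final) was preincubated with compound for 1 hour at room temperature. It then dephosphorylated 10 uM VEPPL-pS-QETFS peptide in Tris-HCl pH 7.5 with 30 mM MgCl2. Released Pi was detected by 10 uM Rh-PBP fluorescence (ex 525/em 598 nm) read at 1-min intervals for 11 min, as delta f1 - f0.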

[6] = Validation qHTS assay for inhibitors of Activation Induced Cytidine Deaminase (AID): UDG Counterscreen signal (AID 1347427)
Method in brief: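 Counterscreen read of UDG activity (2 U/mL, 4/3x) in the FRET deamination format with AID (1 uM, 4/3x), DJC20/DJC23 substrates (250 nM, 4x), 4 h at room temperature. NaOH stop, fluorescence at 560 ex/665 em.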

[7] = molecular target: Single-stranded DNA cytosine deaminase (Homo sapiens) (UniProt Q9GZX7); test: Validation qHTS assay for inhibitors of Activation Induced Cytidine Deaminase (AID): AID signal (AID 1347429)
Chain of Single-stranded DNA cytosine deaminase (Homo sapiens) (Q9GZX7 whole entry, looked up): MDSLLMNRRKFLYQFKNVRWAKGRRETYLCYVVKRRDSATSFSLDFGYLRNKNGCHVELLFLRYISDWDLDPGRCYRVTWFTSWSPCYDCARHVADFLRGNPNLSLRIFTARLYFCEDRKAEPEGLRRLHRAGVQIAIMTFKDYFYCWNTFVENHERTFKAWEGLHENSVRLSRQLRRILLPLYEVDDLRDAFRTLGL
Method in brief: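 AID and UDG were combined and compounds added at final up to 114 uM, then DJC20/DJC23 FRET substrate was added for 4 hr at room temperature. NaOH was then added for 30 min before fluorescence was read at 540/590 nm.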

[8] = qHTS to identify inhibitors of the type 1 interferon - major histocompatibility complex class I in skeletal muscle: primary screen against the NCATS Mechanism Interrogation Plate v5.0 (MIPE) Libary (AID 1347411); further: nearly all actives have a fitted effect of over 65% in size
Method in brief: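 Immortalized human C25cl48 myoblasts with HiBit knocked into endogenous HLA-B*08:01 were stimulated with 4.0 ng/ml IFN-beta and exposed to compounds (11-point 1:3 titration, top 46 uM final) for 24 hrs at 37 C; HiBiT lytic luminescence measured.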

Measured: Potency

Cc1cn([C@H]2C=C[C@@H](CO)O2)c(=O)[nH]c1=O
not listed: [8]
inactive: all other assays above

N[C@@H](Cc1c[nH]c2ccc(O)cc12)C(=O)O
inactive: all assays above

CC(C)(Oc1ccc(C2CC2(Cl)Cl)cc1)C(=O)O (stereo not drawn)
inactive: all assays above

Clc1ccc2c(c1)C(N1CCNCC1)=Nc1ccccc1O2
not listed: [8]
inactive: all other assays above

NC(=O)OCC(COC(N)=O)c1ccccc1
inactive: all assays above

Clc1ccc2nsnc2c1NC1=NCCN1
inactive: all assays above

CN(C)CCC=C1c2ccccc2C=Cc2ccccc21
inactive: all assays above

CN1CCC(=C2c3ccccc3CC(=O)c3sccc32)CC1
inactive: all assays above

CC12CC3CC(C)(C1)CC(N)(C3)C2
inactive: all assays above

C[C@H]1c2cccc(O)c2C(O)=C2C(=O)[C@]3(O)C(O)=C(C(N)=O)C(=O)[C@@H](N(C)C)[C@@H]3[C@@H](O)[C@@H]21
inactive: all assays above
